High-throughput results (PubChem BioAssay)
An excerpt weighted towards active compounds, which were near 3.1% of everything screened.
DRD3 agonist: qHTS of D3 Dopamine Receptor Agonist: qHTS. D(3) dopamine receptor (Homo sapiens), P35462. D3R DiscoveRx beta-arrestin cells, luminescence, 90 min. max activation, %. 0.58% of 410,000 active; in the data active means max activation above about 30%; further: 0% is about no effect
Target sequence (P35462 whole entry, looked up): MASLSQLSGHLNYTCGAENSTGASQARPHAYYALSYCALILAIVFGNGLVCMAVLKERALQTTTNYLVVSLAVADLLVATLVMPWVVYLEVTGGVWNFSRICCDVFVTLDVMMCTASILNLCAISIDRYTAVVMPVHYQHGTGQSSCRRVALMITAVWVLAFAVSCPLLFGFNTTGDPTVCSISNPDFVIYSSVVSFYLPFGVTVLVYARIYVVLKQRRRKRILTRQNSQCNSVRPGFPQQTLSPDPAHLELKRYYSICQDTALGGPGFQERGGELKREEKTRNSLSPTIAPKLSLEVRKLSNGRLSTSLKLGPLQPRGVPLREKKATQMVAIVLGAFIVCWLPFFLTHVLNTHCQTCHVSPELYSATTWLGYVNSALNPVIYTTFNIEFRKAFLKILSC
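Agonist-mode cell screen: cells plated at 1500/well and incubated overnight at 37 °C, then exposed to library compounds for 90 min at 37 °C. Detection reagent was added for 30–60 min at room temperature, and luminescence was read.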
RGS4 inh: Inhibitors of Regulator of G Protein Signaling (RGS) 4: qHTS | AID 504845, 2011 | Potency, µM (series often up to 114 µM), for inactives: at the top dose activity change, negative = inhibition, hits mostly inhibitors | Regulator of G-protein signaling 4 (Homo sapiens), P49798 | 0.039% of 390,000 active | Transcreener GDP fluorescence polarization, RGS4-accelerated GTP hydrolysis; active means well fitted inhibition curve with a large enough effect; inconclusive means small, poorly fitted or top-dose-only effect; inactive means no such curve, though single readings can be large or run the other way; further: potency means the concentration at half of the fitted maximal effect; on the % scale 0 is the no-effect control and ±100 the full control effect; nearly all actives have a fitted effect of over 75% in size
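MLSMR compounds (23 nl, pin-transferred) preincubated 10 min at room temperature with a 500nM (2x) first reagent, then RGS4 at 900nM (2x) plus Transcreener GDP mix added; fluorescence polarization (620/688 nm) read before and after 90 min at 30 °C.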
uPA generation: qHTS for Inhibitors of Cell Surface uPA Generation. cell surface uPA generation assay, qHTS. Potency, µM (top dose mostly 38.3 µM), without a hit: at the top dose activity change, negative = inhibition, hits mostly inhibitors. 0.31% of 330,000 active. AID 540303, 2011; active means well fitted inhibition curve with a large enough effect; inconclusive means small, poorly fitted or top-dose-only effect; inactive means no such curve, though single readings can be large or run the other way; tested in mouse RAW 264.7 cells; further: potency means the concentration at half of the fitted maximal effect; on the % scale 0 is the no-effect control and ±100 the full control effect; nearly all actives have a fitted effect of over 55% in size
D3 antag: qHTS of D3 Dopamine Receptor Antagonist: qHTS. D3R cells, DiscoveRx beta-arrestin luminescence, antagonist mode; active compounds read low. 2.5% of 360,000 active. max response, negative = inhibition, %. AID 652054, 2013; in the data active means max response below about -50%; inconclusive means no clear call, values can overlap the other calls; further: on the % scale 0 is the no-effect control and ±100 the full control effect
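Cells expressing the human receptor were seeded at 1500 cells/well, incubated overnight at 37 degrees C in 5% CO2, then exposed to library compounds with dopamine controls for 90 minutes at 37 degrees C before luminescent detection.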
* = called active by the depositor; ? = inconclusive; . = no result given; ! = repeats disagree; [ ] = another dose, or the depositor's remark.

SMILES	DRD3 agonist	RGS4 inh	uPA generation	D3 antag
CC(=O)Nc1c(NC(C)C)c2ccccc2oc1=O	1.8	20.7%	1.9%	-14.8
COc1ccc(NC(=O)N2CCN(c3nc(-c4cccc(OC)c4)cs3)CC2)cc1	50.9*	-12.4%	.	18.6
Cn1c(CCN2CCN(c3ccccn3)CC2)nc2cc(NS(=O)(=O)c3ccc(Cl)cc3)ccc21	-10.0	-3.9%	-22.7%	-69.5*
CSc1cccc(NC(=S)N(CCCN2CCCC2)Cc2cccs2)c1	-20.3	-14.6%	-7.9%	-64.4*
CC(C)Nc1ccc(-c2nc(-c3ccccn3)no2)cc1[N+](=O)[O-]	-0.1	12.3%	.	.
CCOc1ccc(NC(=O)Cn2c(=O)n(Cc3ccco3)c(=O)c3ccc(C(=O)NC4CCCC4)cc32)cc1	2.0	3.9%	.	.
CCNC(=O)C1CCCN(C(=O)c2ccc(OC)c(OC)c2)CC1 (configuration not stated)	79.3*	.	.	19.8
CCCC(=O)O[C@]1(C(=O)COC(=O)CC)CC[C@H]2[C@@H]3CCC4=CC(=O)CC[C@]4(C)[C@H]3[C@@H](O)C[C@@]21C	0.7	.	.	.
Cc1ccn2c(CNCC3OCCc4ccccc43)c(C(=O)N3CCCCCC3)nc2c1 (configuration not stated)	-12.7	-12.4%	-2.5%	-80.9*
C=CCn1c(N)c(C(=O)N2CCN(C)CC2)sc1=S	-34.6	-25.3%	2.6%	-54.0*
CC(=O)N1CCCc2cc(S(=O)(=O)N3CCN(C4CCCCC4)CC3)ccc21	-3.3	16.6%	0.6%	-55.7*
COc1ccc(CCC(C)NCc2cccc(Br)c2)cc1 (configuration not stated)	-8.2	-0.4%	-22.1%	-68.3*
CCN(CC)CCSc1nnc2c3ccccc3n(CCc3ccccc3)c2n1	-1.6	-0.6%	?	-79.2*
CN1CCN(c2nc(-c3ccncc3)nc3ccccc23)CC1	-1.3	17.8%	-13.6%	74.9
Cc1ccc(C(=O)c2cc([N+](=O)[O-])ccc2N2CCCCC2)c(C)c1	-10.5	14.2%	-9.7%	-56.1*
O=C(CN1C=NS(=O)(=O)c2ccc(C(F)(F)F)cc21)Nc1cccc(C(F)(F)F)c1	-6.2	?	.	.
COC(=O)c1ccc(Nc2ncnc3c2cnn3-c2ccccc2)cc1	-7.1	4.7%	.	.
C/C(=C\c1ccco1)CN1CCN(Cc2ccc(C)o2)C(CCO)C1 (configuration not stated)	-16.1	6.5%	2.9%	-69.6*
COc1cc(OC)c(-c2c3cc(O)c(=O)cc-3oc3cc(O)c(O)cc23)cc1OC	-26.0	?	-2.7%	-77.0*
O=C1NC[C@H](Cc2ccc(O)cc2)N(C[C@H]2CCCN2C[C@H](Cc2ccc(O)cc2)N2C[C@H](Cc3ccc(O)cc3)N(CCc3ccccc3)C(=O)C2=O)C1=O	-2.2	.	.	-70.3*
CCOC(=O)c1c(NC(=O)CSc2nnc(C)c(=O)[nH]2)sc2c1CCCC2	-5.8	-35.9%	-1.8%	3.1
Cc1ccc2nc(-c3cccc(SC4CCCCC4)c3)c(NCc3ccccc3)n2c1	5.1	3.8%	?	58.0
CCc1nn2c(=O)cc(COc3ccc(/C=C(\C#N)C(=O)Nc4ccc(C)cc4)cc3)nc2s1	-9.2	-3.1%	.	.
Cc1ccc(/C=C(\C#N)C(=O)Nc2c(C)cccc2C)s1	-9.8	35.1%	-4.0%	-79.9*
CCN1CCN(c2ncnc3scc(-c4ccc(OC)cc4)c23)CC1	-11.8	11.1%	-0.9%	-61.4*
SMILES	DRD3 agonist	RGS4 inh	uPA generation	D3 antag
O=C(c1ccc(-n2cccc2)cc1)N1CCN(Cc2ccccc2)CC1	-6.5	44.6%	2.5%	-22.8
COc1cc(-c2cc(C(=O)N(C)Cc3ccccc3)c3ccccc3n2)cc(OC)c1OC	32.5*	-6.1%	6.5%	15.5
O=C(Nc1ccccc1O)c1ccc(NS(=O)(=O)c2cccc3cccnc23)cc1	2.6	-44.5%	7.08µM*	12.7
COc1ccc2c(CN3CCCCC3)cc(=O)oc2c1	-7.1	.	.	-21.4
Cc1cccc(CSc2nc3ccncc3n2CC(=O)Nc2cc(C)cc(C)c2)c1	-11.1	-6.0%	-8.0%	-54.6*
CCN(CC)CCCNC(=O)c1cn(C)c2ccc(S(=O)(=O)N3CCOCC3)cc2c1=O	10.1	-15.2%	.	.
